Source: PubChem (National Center for Advancing Translational Sciences (NCATS))
This is a sample that favours compounds with a hit; in the whole collection about 2.9% have one here.
A549 tox – kills or reduces viability of A549 cells in Nrf2 counter-screen; actives 0.16% (n = 390,000); AID 504648; A549 ARE-Fluc cells, CellTiter-Fluor viability, 18-24 h; Potency, µM (doses to about 46 µM), usual class: inhibitors
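A549 ARE-Fluc cells in 5% FBS OPTI-MEM, 5000 cells/well, rested 2 h then exposed to compounds in concentration-response for 18-24 h at 37 °C. Viability by CellTiter-Fluor fluorescence (Ex 405/Em 525) after 30 min; luciferase luminescence (BugLite, 15 min, RT) read afterwards.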
ATXN2 expr inh – reduces ATXN2 reporter expression in HEK-293 cells; HEK-293 ATXN2-luciferase reporter, luminescence, 24 h; Potency, µM (series often up to 57 µM), usual class: inhibitors; actives 0.72% (n = 360,000); AID 1745845; further: nearly all actives have a fitted effect of over 55% in size
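qHTS (up to 57 uM final) was run with 24 h compound exposure of reporter cells at 37 °C. Each well was multiplexed: SteadyGlo luminescence measured ATXN2-luciferase expression after a fluorogenic Gly-Phe-AFC viability readout (25 uM final).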
Nrf2 ARE act – Nrf2 pathway activation; AREc32 ARE-luciferase reporter (MCF7-derived line), luminescence, 24 h; Potency, µM (series often up to 46.1 µM), hits mostly activators; actives 0.31% (n = 410,000); further: nearly all actives have a fitted effect of over 65% in size
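AREc32 cells carrying an ARE-driven firefly luciferase, 1000 cells/well in OPTI-MEM with 5% FBS, dosed after overnight attachment and incubated 24 hr at 37 deg C. Steady-Glo luminescence read after 30 min at RT.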
Nrf2 block – blocks Nrf2 signaling. A549 ARE-Fluc reporter, luciferase luminescence, 18-24 h. Potency, µM (series often up to 46 µM), most hits filed as inhibitors. actives 2.1% (n = 360,000). AID 504444; further: nearly all actives have a fitted effect of over 60% in size
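In this cell-based qHTS, ARE-driven firefly luciferase in A549 cells reports Nrf2 activity; the luminescent signal after BugLite lysis is the measured value, with a prior CellTiter-Fluor read for cell health.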
S2 tox – cell viability loss in ATXN counter-screen; Potency, µM (titrated, usually from 56.7 µM), actives largely listed as cytotoxic; actives 0.49% (n = 400,000); S2 cells (HEK-293 line with an ATXN2-luciferase reporter) viability, CellTiter-Fluor protease fluorescence, 24 h; further: nearly all actives have a fitted effect of over 40% in size
Hits are given with their value; . = inactive; ? = inconclusive; / = not tested or not shown; [ ] = dose if it differs, or a comment. The call rests on the fitted dose curve; in most records, active means well fitted curve in the direction sought with a large enough effect; inconclusive means small, poorly fitted or top-dose-only effect, or another doubt; inactive means no such curve, though single readings can be large; an effect the other way counts as inactive or inconclusive.

SMILES	A549 tox	ATXN2 expr inh	Nrf2 ARE act	Nrf2 block	S2 tox
CCCCCC(=O)NNC(=S)NC(=O)c1ccccc1[N+](=O)[O-]	?	/	.	23µM	.
CO/N=C/c1ccc(N2CCN(C(=O)c3ccc(F)cc3)CC2)c([N+](=O)[O-])c1	.	.	.	10µM	.
O=c1[nH]c(Nc2ccc3c(c2)OCCO3)nnc1Cc1ccc(Cl)cc1	.	.	.	?	.
O=C(c1ccco1)N(Cc1ccc(Cl)cc1)C1CCS(=O)(=O)C1 (stereo not drawn)	.	/	.	26µM	.
CC(C)(C)c1nnc(NC(=O)C2CCN(c3ncccn3)CC2)s1	.	.	.	/	.
Oc1ccc(CN2CCCCC2)c2cccnc12	?	20µM	.	?	12.6µM
O=C1NC2c3c(Cl)sc(Cl)c3C(=O)C2O1 (stereo not drawn)	.	?	16µM	.	?
Clc1ccc2c(N/N=C/c3cccc(Br)c3)ccnc2c1	.	?	.	.	/
Cc1nc2c(-c3ccc(Cl)cc3)c(C)[nH]n2c(=O)c1Cc1ccccc1	?	?	.	15µM	?
O=C(Nc1nc2c(F)cccc2s1)c1ccc([N+](=O)[O-])o1	.	.	10µM	.	.
N=c1c2c(ccn1Cc1ccccc1)Oc1ccc3ccccc3c1C2c1ccccc1 (stereo not drawn)	12µM	/	/	5.2µM	/
O=C(CCNC(=O)c1ccc([N+](=O)[O-])cc1)Nc1ccc(Cl)c(S(=O)(=O)N2CCOCC2)c1	.	/	.	23µM	.
O=C(NC1CCCCC1)C(c1cccnc1)N(C(=O)CCl)c1ccc(F)cc1 (stereo not drawn)	.	3.98µM	?	18.4µM	6.31µM
N/C(=N\OC(=O)c1cccc2ccccc12)c1cccnc1	.	.	2µM	?	.
O=C(CN1CCOCC1)NCc1ccccc1Cl	.	.	.	.	.
Cn1c(SCC(=O)Nc2sccc2C#N)nnc1-c1ccccc1	.	.	.	.	.
Cn1cc(C=O)c2cc(F)ccc21	.	/	.	.	.
COC(=O)c1ccc2c(c1)N(CC(=O)Nc1ccc(OC)c(Cl)c1)C(=O)c1ccccc1S2	.	.	.	/	.
COc1ccccc1NC(=O)Nc1ccc2c(c1)nnn2C	.	.	.	?	.
OCc1ccc(-c2cccc3nccn23)cc1	/	.	.	/	.
CC1CCN(C(=O)CSc2nnc(-c3cccnc3)n2C2CCCCC2)CC1	.	.	.	/	.
COc1ccc(N2CCN(C(=O)c3cn(CC4CCCCC4)nn3)CC2)cc1	.	.	.	.	.
COCCCNC1=C(Cl)C(=O)c2ccccc2C1=O	.	?	.	25.9µM	.
O=[N+]([O-])c1ccc(Sc2ncccn2)c([N+](=O)[O-])c1	?	?	?	23µM	?
Cc1ccc(-c2nnc3c(C(F)(F)F)nc4ccccc4n23)cc1	?	.	.	23µM	?
SMILES	A549 tox	ATXN2 expr inh	Nrf2 ARE act	Nrf2 block	S2 tox
N[C@@H](C(=O)N[C@@H]1C(=O)N2C(C(=O)O)=C(CSc3cn[nH]n3)CS[C@H]12)c1ccc(O)cc1	/	/	/	/	.
CCCCC(=O)NC(c1ccc(Cl)cc1)c1ccc2cccnc2c1O (stereo not drawn)	.	7.9µM	.	.	.
Cc1ccc(CN(C)C(=O)c2cccc(S(=O)(=O)N3CCc4ccccc43)c2)cc1	.	?	.	.	.
CCN(CC)c1ccc(NC(=O)Nc2cccc(C(C)=O)c2)cc1	.	.	.	15µM	.
Cc1ccc(C(=O)N(Cc2ccc(N(C)C)cc2)Cc2ccco2)cc1	.	/	.	?	/
CC(C)NC(=O)C1(S(=O)(=O)c2ccccc2)CC=CC1	.	.	.	.	.
CCCCCCCCCCn1ccc(=N)cc1	.	?	.	15µM	.
Cc1cccc(COc2coc(CN3CCN(C(=O)c4ccco4)CC3)cc2=O)c1	.	.	.	.	.
O=C(CC[C@H]1O[C@@H](n2cnc3c(NC(=O)c4ccccc4)ncnc32)[C@H](O)[C@@H]1O)NCC1CCN(Cc2ccccc2)CC1	/	.	.	/	.
O=c1[nH]c(CSc2nc3ccccc3[nH]2)nc2c1cnn2-c1ccccc1	.	?	.	15µM	?
Cc1ccc(C(=O)NCC(=O)OCC(=O)c2cccc3ccccc23)cc1	.	/	/	.	/
CCN(c1ccccc1)S(=O)(=O)c1cccc(C(=O)OCC(=O)c2c(N)n(C)c(=O)n(C)c2=O)c1	.	/	.	?	.
CCCCC[C@@H](C)N1C[C@H](COCc2ccccc2)Oc2cc(N3CC[C@@H](N(C)C)C3)ccc2S1(=O)=O	/	?	.	/	25µM
Cc1ccc2sc(N(CCCN(C)C)C(=O)c3ccc(Br)s3)nc2c1C	.	20µM	.	.	/
Cc1ccc([N+](=O)[O-])cc1N=Nc1c(-c2ccc([N+](=O)[O-])cc2)[nH]n(C(N)=S)c1=O	?	?	.	?	?
CN(Cc1nc(Cc2ccccc2F)no1)Cc1cccc2ncccc12	.	.[11.3 µM]	.	18.4µM	.
Cc1cc(NC(=O)COC(=O)C(Nc2ccc(C(F)(F)F)cc2Cl)C(C)C)no1 (stereo not drawn)	23.1µM	?	.	23.1µM	?
COc1cccc2c1Oc1ncccc1N(C(=O)CCC(=O)NCc1ccccc1)C2	.	/	.	.	.
COc1cc(NC(=S)NCCc2ccccc2)c(OC)cc1NC(=O)CC(C)C	.	.	.	.	.
O=C(Nc1ccc(Cl)c(Cl)c1)Nc1nnc(CSc2ccccc2)s1	?	?	.	7.3µM	?
CCn1c(-c2ccc(C)cc2)nn(CC(=O)NCCc2ccccc2)c1=S	?	?	.	23µM	.
Cc1ccc(/C=C/C(=O)c2cc(Br)ccc2OC(=O)c2ccco2)cc1	.	.	.	.	.
CN(Cc1ccc(C(C)(C)C)cc1)C(=O)C1CCN(C(=O)Nc2ccccc2)CC1	.	.	.	21µM	.
Cc1nc([N+](=O)[O-])c(Br)n1Cc1ccc(Cl)c(Cl)c1	?	/	.	16.4µM	20µM
Cc1cc(C)c(C)c(C(=O)CSc2nnc(-c3ccc4[nH]c(C)c(C)c4c3)o2)c1C	?	.	.	11.6µM	.
Cc1ccc(NC(=O)/C=C/c2ccco2)cc1S(=O)(=O)N1CCCCCC1	?	.	.	?	?
Cn1c(=O)n(CC(N)=O)c(=O)c2c1nc1n2CCCN1Cc1ccccc1	.	.	.	.	.
O=[N+]([O-])c1ccc(O)c(N=Cc2sc3ccccc3c2O)c1	.	?	.	.	28.2µM
CC(C)(C)c1ccc(C(=O)NCc2ccc(Cl)cc2)cc1	.	.	.	?	.
O=C(/C=C/c1ccc(-c2ccccc2[N+](=O)[O-])o1)c1ccc(F)cc1	.	?	?	.	?
